# EBNA-1 inhibitor: blocks EBNA-1 binding to DNA | inhibition, % at 14.8 µM | 300,000 compounds, 0.34% hits | EBNA-1 DNA binding, fluorescence polarization; in the data active = inhibition above about 28%
# PAFAH2 FP inh: PAFAH2 (human) inhibition | 340,000 compounds, 0.99% hits | Q99487 | recombinant PAFAH2, FP-rhodamine activity probe, fluorescence polarization | inhibition, % at 3.39 µM;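 active = inhibition above the mean over all tested compounds plus 3 SD, cut at about 30% in these data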;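 note: inhibitors block probe labeling of enzyme so polarization drops; 0% = enzyme with DMSO and 100% = wells lacking PAFAH2 protein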
# rCAG binder: r(CAG) repeat RNA binding; TO-PRO-1 dye displacement fluorescence; inhibition, % at 3 µM; 370,000 compounds, 1.3% hits;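 active = inhibition above the plate cutoff, the mean of all test compounds on that plate plus 3 SD, cut at about 35% in these data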;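 note: 0% = DMSO alone and 100% = 100 µM mitoxantrone as full dye displacement; higher means more dye released from RNA so lower well fluorescence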
# PAFAH1B3 inh: blocks human PAF acetylhydrolase 1B catalytic subunit 3; Q15102; inhibition, % at 3.39 µM; recombinant PAFAH1B3, FP-rhodamine probe, fluorescence polarization; 340,000 compounds, 0.28% hits;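 active = inhibition above the screen-wide average of all tested compounds plus 3 SD, cut at about 25% in these data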;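 note: 0% = enzyme with DMSO only and 100% = wells lacking PAFAH1B3 protein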
# Target sequence (Q15102 whole entry, looked up): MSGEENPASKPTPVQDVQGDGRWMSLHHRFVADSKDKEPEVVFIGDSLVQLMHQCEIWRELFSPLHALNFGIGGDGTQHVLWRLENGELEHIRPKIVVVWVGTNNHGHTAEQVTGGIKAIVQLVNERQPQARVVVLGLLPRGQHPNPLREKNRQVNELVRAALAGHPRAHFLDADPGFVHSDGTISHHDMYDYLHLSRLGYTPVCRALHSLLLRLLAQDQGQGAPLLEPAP
# PAFAH1B2 FP inh: inhibitors of human PAFAH1B2 | P68402 | recombinant PAFAH1B2, FP-rhodamine activity probe, fluorescence polarization | inhibition, % at 3.39 µM | 340,000 compounds, 1.2% hits;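 active = inhibition above the mean of all tested compounds plus 3 SD, cut at about 24% in these data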;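 note: 0% = enzyme with DMSO and 100% = wells lacking PAFAH1B2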
# Target sequence (P68402 whole entry, looked up): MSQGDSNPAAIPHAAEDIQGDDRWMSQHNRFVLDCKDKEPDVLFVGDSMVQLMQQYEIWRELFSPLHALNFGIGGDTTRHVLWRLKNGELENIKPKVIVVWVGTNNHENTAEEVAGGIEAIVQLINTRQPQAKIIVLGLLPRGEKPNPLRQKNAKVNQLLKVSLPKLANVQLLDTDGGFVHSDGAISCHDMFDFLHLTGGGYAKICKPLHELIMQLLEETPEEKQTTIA
# ZTA DNA inh: counter-screen for EBNA-1 inhibitors: inhibitors of Epstein-Barr virus ZTA | P03206 | ZTA-DNA binding, fluorescence polarization | inhibition, % at 11 µM | 320,000 compounds, 0.15% hits | AID 2234; in the data active = inhibition above about 33%
# Target sequence (P03206 whole entry, looked up): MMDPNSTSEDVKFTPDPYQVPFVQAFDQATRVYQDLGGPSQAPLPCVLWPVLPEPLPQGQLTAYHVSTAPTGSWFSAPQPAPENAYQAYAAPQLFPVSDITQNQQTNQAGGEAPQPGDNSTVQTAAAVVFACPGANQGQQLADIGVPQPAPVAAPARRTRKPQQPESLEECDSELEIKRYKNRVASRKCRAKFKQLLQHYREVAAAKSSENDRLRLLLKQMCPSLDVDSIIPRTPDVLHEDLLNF
# rCAG bind conf: r(CAG) RNA repeat binding, confirmation | shares compounds with rCAG binder | TO-PRO-1 dye displacement fluorescence | inhibition, % at 3 µM | 4,300 compounds, 70% hits;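 active = inhibition above a per-plate cutoff, the mean inhibition of sample wells plus 3 SD, cut at about 35% in these data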;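 note: loss of TO-PRO-1 fluorescence as compound displaces dye from 1x1 AA loop RNA; 0% = DMSO only wells and 100% = 100 µM mitoxantrone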
# dCAG dye counter: disrupts DNA CAG TO-PRO-1 complex, flagging rCAG hits. shares compounds with rCAG binder. AID 652068. d(CAG) DNA oligo TO-PRO-1 dye displacement, fluorescence. 4,300 compounds, 94% hits. inhibition, % at 3 µM;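 active = inhibition above its plate's cutoff, the mean test-well inhibition plus 3 SD, cut at about 4.8% in these data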;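 note: 0% = DNA dye mix with DMSO and 100% = 100 µM mitoxantrone; hits displace the dye from DNA and so lower well fluorescence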
# * = called active by the depositor; . = no result given. The list is not random: actives were taken first. Their share in the collection is about 2.9%.
SMILES,EBNA-1 inhibitor,PAFAH2 FP inh,rCAG binder,PAFAH1B3 inh,PAFAH1B2 FP inh,ZTA DNA inh,rCAG bind conf,dCAG dye counter
CCc1nnc(NS(=O)(=O)c2ccc(NC(=O)c3cccc4ccccc34)cc2)s1,-8.3,2.6,63.7*,-0.9,-3.1,2.0,44.1*,15.7*
Cc1cccc2sc(NNC(=O)c3cc(=O)c4ccccc4o3)nc12,-1.7,8.1,54.4*,12.0,5.5,2.1,77.8*,35.0*
O=C(NC(=S)Nc1ccc(S(=O)(=O)Nc2nccs2)cc1)c1ccc(F)cc1,1.0,3.3,52.9*,5.0,3.4,-16.2,37.9*,13.8*
O=C(N/N=C/C=C/c1ccco1)/C(=C/c1ccccc1)NC(=O)c1ccccc1,10.6,16.2,37.5*,10.8,3.1,5.6,21.0,13.1*
O=C(NNC(=S)Nc1ccc(Cl)cc1Cl)c1ccc(N2CCOCC2)c([N+](=O)[O-])c1,-2.3,16.4,95.1*,11.6,13.5,-5.8,87.3*,62.9*
Cc1cccc(CCNC(=O)Cn2nc(-c3ccccc3)ccc2=O)c1,.,.,2.1,.,.,.,.,.
O=C(O)c1cc(NC(=O)c2cccc(N3C(=O)c4ccccc4C3=O)c2)cc(C(=O)O)c1,3.0,5.0,8.0,5.6,5.3,6.2,.,.
Cc1ccsc1C(=O)OCC(=O)NC1CCS(=O)(=O)C1 (stereo not drawn),-5.1,3.1,-0.5,2.3,3.5,3.0,.,.
Cc1ccc(S(=O)(=O)N2[C@H](CC(=O)c3cccs3)OC[C@@H]2C(C)C)cc1,.,.,4.4,.,.,.,.,.
Cc1c(O)nc(SCC(=O)Nc2ccc3c4c(cccc24)CC3)n(-c2ccccc2)c1=O,15.3,3.7,39.2*,8.9,8.7,-12.3,24.5,9.2*
CC(=O)n1nc(-c2ccc(C)cc2)nc1NCc1ccc(F)cc1,.,3.6,-1.6,-0.3,2.9,.,.,.
COc1ccc(-c2csc(Nc3ccc(S(=O)(=O)Nc4cc(C)on4)cc3)n2)cc1C,4.1,37.3*,92.6*,10.4,14.0,11.6,82.2*,42.6*
Cc1ccc2[nH]c3c(c2c1)CCc1cn[nH]c1-3,-0.5,1.3,46.9*,1.5,5.8,-5.3,5.4,5.0*
CCCNC(=S)Nc1ccc(F)cc1F,-3.2,.,0.9,.,.,-2.2,.,.
N#CC1=C(S)N(c2ccc(F)cc2)C(c2cccs2)NC1=O (stereo not drawn),.,1.0,4.5,7.7,16.6,.,.,.
O=C(C1CC(=O)N(c2ccc(F)cc2)C1)N1CCCCC1 (stereo not drawn),-13.4,-4.3,4.0,1.6,3.2,-3.8,.,.
Cc1nc(SCC(=O)NC(=O)NCc2ccccc2)nc(C)c1C,3.6,2.4,-0.3,-4.4,11.9,7.6,.,.
CC(=O)c1ccc(NC(=O)COC(=O)c2ccccc2Sc2ccccc2C#N)cc1,2.8,7.9,7.0,8.5,0.1,-12.2,.,.
Cc1ccc(Cn2c(C(C)Nc3nc(-c4ccc(Cl)c([N+](=O)[O-])c4)cs3)nc3cc(C(F)(F)F)ccc32)cc1 (stereo not drawn),-4.4,1.1,22.3,-10.5,-2.5,1.5,.,.
CCC(=O)N1CCc2cc(Br)c(S(=O)(=O)NCCCN(C)Cc3ccccc3)cc21,.,.,7.3,.,.,.,.,.
O=C1OCC2=Nc3cccc4cccc(c34)N12,.,.,2.1,.,.,.,.,.
NS(=O)(=O)c1ccc(Nc2nc(-c3cccc([N+](=O)[O-])c3)cs2)cc1,-2.7,11.4,35.7*,16.6,6.1,5.5,22.6,17.0*
CCOC(=O)CCCCCC(=O)Nc1ccc2c(c1)C(=O)N([C@@H](C)CO)C[C@H](C)[C@H](CN(C)C(=O)Nc1ccc(F)cc1)OCCCC[C@H](C)O2,.,.,4.8,.,.,.,.,.
O=C(Nc1ccc(F)cc1)OCc1cn(Cc2cc(F)cc(F)c2)nn1,.,.,0.8,.,.,.,.,.
COC(=O)c1c(N2C(=O)Nc3ccccc3N2O)sc2c1CCCC2,6.0,4.0,40.4*,3.3,-1.2,10.7,36.1*,8.4*
SMILES,EBNA-1 inhibitor,PAFAH2 FP inh,rCAG binder,PAFAH1B3 inh,PAFAH1B2 FP inh,ZTA DNA inh,rCAG bind conf,dCAG dye counter
CCCCc1ccc(S(=O)(=O)NC(=O)C2(C)CCN2C(=O)c2cccc(F)c2)cc1 (stereo not drawn),.,.,36.6*,.,.,.,29.7,6.5*
Cc1cc(-n2c(C)cc(C(=O)CSc3[nH]c(=O)cc(C(F)(F)F)c3C#N)c2C)no1,.,3.1,41.9*,0.0,-2.4,-11.1,38.3*,9.1*
O=C(CSc1nc(O)cc(=O)[nH]1)Nc1ccc2c(c1)CCC2,2.5,-2.6,48.8*,1.9,0.9,8.8,12.3,6.0*
Oc1c(Br)cc(Br)c(/C=N/n2c(-c3ccccc3)n[nH]c2=S)c1Br,6.9,31.0*,59.4*,0.9,9.4,17.0,43.3*,14.1*
O=C(NN1C(=O)/C(=C/C=C/c2ccco2)SC1=S)c1ccncc1,51*,.,77*,.,.,74*,81*,48*
O=C(/C=C/c1ccccc1)NC(NC(=S)Nc1ccc(C(=O)O)cc1)C(Cl)(Cl)Cl (stereo not drawn),13.4,-13.9,65.2*,3.4,0.2,2.8,56.2*,13.9*
COC(=O)C1CN(C2CC2)CCS(=O)(=O)N1Cc1cn(Cc2ccc(OC)cc2)nn1 (stereo not drawn),.,.,2.2,.,.,.,.,.
COc1ccccc1NS(=O)(=O)c1ccc(NC(=O)c2[nH]nc(OC)c2[N+](=O)[O-])cc1,.,2.8,46.7*,11.2,-3.7,.,26.1,7.2*
COc1cc(/C=C2\SC(=S)N(NS(=O)(=O)c3ccccc3)C2=O)cc(OC)c1OC,-1.3,5.3,65.0*,2.9,1.7,8.3,64.8*,27.2*
CC(C)c1ccc(C(C)NC(=O)C2CCCC2)cc1 (stereo not drawn),-7.2,3.8,-5.3,11.7,4.1,-15.5,.,.
O=C(CSc1nc(O)cc(=O)n1-c1ccccc1)Nc1ccc2c3c(cccc13)CC2,-5.0,-0.7,45.3*,1.1,-7.8,-5.2,29.7,11.9*
CC/C(Cc1ccccc1)=N\NC(=O)c1cc([N+](=O)[O-])cc([N+](=O)[O-])c1,12.9,-0.9,-0.7,-4.2,-2.3,0.7,.,.
COc1cc(/C=C2\C(=N)N3N=C(S(C)(=O)=O)SC3=NC2=O)ccc1OS(=O)(=O)c1ccc(C)cc1,-6.2,-5.0,50.8*,2.3,13.9,15.8,86.8*,58.7*
CCC(NC(=O)c1ccc2c(ccn2Cc2cccc(-c3ccccc3C(=O)O)c2)c1)c1ccccc1 (stereo not drawn),.,.,49.1*,.,.,.,48.4*,17.8*
CCCN(CCC)S(=O)(=O)c1ccc(C(=O)NCc2n[nH]c(=S)n2-c2ccc(Cl)c(Cl)c2)cc1,9.1,-2.6,35.0*,10.4,0.3,23.2,28.9,7.0*
CCOC(=O)C1=NN(C(=O)Nc2cccc(C(F)(F)F)c2)C2C(=O)N(c3cccc(C(F)(F)F)c3)C(=O)C12 (stereo not drawn),1.0,-10.7,82.5*,-6.6,2.2,26.7,23.2,5.8*
CC(C)C[C@@H](CO)N1Cc2nnn(Cc3ccccc3)c2-c2ccccc2S1(=O)=O,.,.,1.0,.,.,.,.,.

# Screens deposited in PubChem BioAssay by The Scripps Research Institute Molecular Screening Center.
